Assay results as given in PubChem BioAssay AID1159580 (chemical genetic matrix, 2015).
Screen size: about 5,500 compounds; about 2,000 (36%) were called active. Another 18% or so got no clear call; they are omitted. Cut-off read from the data, not from the text of the source: active = normalized growth mostly below about 0.91 (no sharp cut-off); inconclusive = no clear call, values can overlap the other calls; inactive = mostly above about 0.92. This is one part of the list.

Assay: chemical genetic growth profiling, strain panel (AID 1159580);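 note: tested at 20 µM; growth read once vehicle control cultures reached saturation at 30 °C; 1 = growth at the plate median or of vehicle wells; lower values mean less growth of the strain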
Settings: growth OD
[1] = S. cerevisiae deletion strains, locus YDL101C, strain DUN1, active compounds read low
[2] = S. cerevisiae deletion strains, locus YHR030C, strain SLT2, active compounds read low
[3] = S. cerevisiae deletion strains, locus YJL095W, strain BCK1, active compounds read low
[4] = S. cerevisiae deletion strains, locus YOR061W, strain CKA2, active compounds read low

Measured: normalized growth

COc1ccc(NNC(=O)c2sc3ccccc3c2Cl)cc1
inactive: S. cerevisiae deletion strains, locus YAR019C, strain CDC15, active compounds read low 0.921 | S. cerevisiae deletion strains, locus YBL105C, strain PKC1, active compounds read low 0.927 | S. cerevisiae deletion strains, locus YBR135W, strain CKS1, active compounds read low 0.915 | S. cerevisiae deletion strains, locus YBR136W, strain MEC1, active compounds read low 0.922 | S. cerevisiae deletion strains, locus YBR160W, strain CDC28, active compounds read low 0.927 | S. cerevisiae deletion strains, locus YDL017W, strain CDC7, active compounds read low 0.936 | S. cerevisiae deletion strains, locus YDL028C, strain MPS1, active compounds read low 0.929 | [1] 0.954 | S. cerevisiae deletion strains, locus YDL108W, strain KIN28, active compounds read low 0.93 | S. cerevisiae deletion strains, locus YDL132W, strain cdc53, active compounds read low 0.959 | S. cerevisiae deletion strains, locus YDR052C, strain DBF4, active compounds read low 0.935 | S. cerevisiae deletion strains, locus YDR054C, strain cdc34, active compounds read low 0.923 | S. cerevisiae deletion strains, locus YDR226W, strain ADK1, active compounds read low 0.938 | S. cerevisiae deletion strains, locus YDR477W, strain SNF1, active compounds read low 0.694 | S. cerevisiae deletion strains, locus YFL009W, strain cdc4, active compounds read low 0.941 | S. cerevisiae deletion strains, locus YFL029C, strain CAK1, active compounds read low 0.92 | S. cerevisiae deletion strains, locus YFR003C, strain YPI1, active compounds read low 0.93 | S. cerevisiae deletion strains, locus YFR028C, strain CDC14, active compounds read low 0.92 | S. cerevisiae deletion strains, locus YHR082C, strain KSP1, active compounds read low 0.656 | S. cerevisiae deletion strains, locus YHR205W, strain SCH9, active compounds read low 0.612 | S. cerevisiae deletion strains, locus YIL147C, strain SLN1, active compounds read low 0.924 | S. cerevisiae deletion strains, locus YJL128C, strain PBS2, active compounds read low 0.878 | S. cerevisiae deletion strains, locus YJR016C, strain ILV3, active compounds read low 0.903 | S. cerevisiae deletion strains, locus YJR066W, strain TOR1, active compounds read low 0.579 | S. cerevisiae deletion strains, locus YKL193C, strain SDS22, active compounds read low 0.923 | S. cerevisiae deletion strains, locus YMR001C, strain CDC5, active compounds read low 0.925 | S. cerevisiae deletion strains, locus YMR277W, strain FCP1, active compounds read low 0.926 | S. cerevisiae deletion strains, locus YNL006W, strain LST8, active compounds read low 0.914 | S. cerevisiae deletion strains, locus YNL161W, strain CBK1, active compounds read low 0.918 | S. cerevisiae deletion strains, locus YNL183C, strain NPR1, active compounds read low 0.595 | S. cerevisiae deletion strains, locus YNL207W, strain RIO2, active compounds read low 0.948 | S. cerevisiae deletion strains, locus YNL222W, strain SSU72, active compounds read low 0.906 | S. cerevisiae deletion strains, locus YOL078W, strain AVO1, active compounds read low 0.913 | S. cerevisiae deletion strains, locus YOR329C, strain SCD5, active compounds read low 0.927 | S. cerevisiae deletion strains, locus YPL209C, strain IPL1, active compounds read low 0.918 | S. cerevisiae deletion strains, locus YPR025C, strain CCL1, active compounds read low 0.929 | S. cerevisiae deletion strains, locus YPR106W, strain ISR1, active compounds read low 0.907 | S. cerevisiae deletion strains, locus YPR111W, strain DBF20, active compounds read low 0.918 | S. cerevisiae deletion strains, strain NNK1, active compounds read low 0.908 | S. cerevisiae deletion strains, strain TSCII, active compounds read low 0.923
active: S. cerevisiae deletion strains, locus YDL214C, strain PRR2, active compounds read low 0.692 | S. cerevisiae deletion strains, locus YER123W, strain YCK3, active compounds read low 0.287 | S. cerevisiae deletion strains, locus YER133W, strain GLC7, active compounds read low 0.663 | S. cerevisiae deletion strains, locus YFR019W, strain FAB1, active compounds read low 0.37 | S. cerevisiae deletion strains, locus YGR040W, strain KSS1, active compounds read low 0.681 | S. cerevisiae deletion strains, locus YGR052W, strain FMP48, active compounds read low 0.558 | S. cerevisiae deletion strains, locus YGR092W, strain DBF2, active compounds read low 0.117 | [2] 0.302 | S. cerevisiae deletion strains, locus YHR079C, strain IRE1, active compounds read low 0.502 | [3] 0.341 | S. cerevisiae deletion strains, locus YJL157C, strain FAR1, active compounds read low 0.544 | S. cerevisiae deletion strains, locus YJR066W, strain TOR1 (second series), active compounds read low 0.243 | S. cerevisiae deletion strains, locus YKL048C, strain ELM1, active compounds read low 0.658 | S. cerevisiae deletion strains, locus YKL067W, strain YNK1, active compounds read low 0.587 | S. cerevisiae deletion strains, locus YKL101W, strain HSL1, active compounds read low 0.657 | S. cerevisiae deletion strains, locus YKL203C, strain TOR2, active compounds read low 0.686 | S. cerevisiae deletion strains, locus YLR113W, strain HOG1, active compounds read low 0.293 | S. cerevisiae deletion strains, locus YLR133W, strain CKI1, active compounds read low 0.627 | S. cerevisiae deletion strains, locus YLR403W, strain SFP1, active compounds read low 0.563 | S. cerevisiae deletion strains, locus YML070W, strain DAK1, active compounds read low 0.419 | S. cerevisiae deletion strains, locus YMR205C, strain PFK2 (second series), active compounds read low 0.659 | S. cerevisiae deletion strains, locus YNL020C, strain ARK1, active compounds read low 0.643 | S. cerevisiae deletion strains, locus YNL307C, strain MCK1 (second series), active compounds read low 0.262 | S. cerevisiae deletion strains, locus YOL136C, strain PFK27, active compounds read low 0.433 | [4] 0.299 | S. cerevisiae deletion strains, locus YOR119C, strain RIO1, active compounds read low 0.604 | S. cerevisiae deletion strains, locus YOR231W, strain MKK1, active compounds read low 0.507 | S. cerevisiae deletion strains, locus YPL031C, strain PHO85, active compounds read low 0.657 | S. cerevisiae deletion strains, locus YPL153C, strain RAD53, active compounds read low 0.525 | S. cerevisiae deletion strains, locus YPL204W, strain HRR25, active compounds read low 0.576 | S. cerevisiae deletion strains, locus YPL256C, strain CLN2, active compounds read low 0.441

C[C@]12CC(=O)C3C(CC[C@@H]4C[C@H](O)CC[C@]34C)C1CC[C@]2(O)C(=O)CO (stereo partly specified)
inactive: S. cerevisiae deletion strains, locus YAL013W, strain DEP1, active compounds read low 0.997 | S. cerevisiae deletion strains, locus YBR021W, strain FUR4, active compounds read low 0.976 | S. cerevisiae deletion strains, locus YBR229C, strain ROT2, active compounds read low 0.99 | S. cerevisiae deletion strains, locus YCL029C, strain bik1, active compounds read low 1.01 | S. cerevisiae deletion strains, locus YDL035C, strain GPR1, active compounds read low 0.996 | S. cerevisiae deletion strains, locus YDL074C, strain BRE1, active compounds read low 0.978 | [1] 0.996 | S. cerevisiae deletion strains, locus YDL185W, strain tfp1, active compounds read low 0.977 | S. cerevisiae deletion strains, locus YDL192W, strain arf1, active compounds read low 1 | S. cerevisiae deletion strains, locus YDR101C, strain arx1, active compounds read low 0.978 | S. cerevisiae deletion strains, locus YDR150W, strain NUM1, active compounds read low 0.994 | S. cerevisiae deletion strains, locus YDR162C, strain NBP2, active compounds read low 1.02 | S. cerevisiae deletion strains, locus YDR318W, strain mcm21, active compounds read low 1.01 | S. cerevisiae deletion strains, locus YDR388W, active compounds read low 0.995 | S. cerevisiae deletion strains, locus YDR502C, strain sam2, active compounds read low 1.01 | S. cerevisiae deletion strains, locus YEL061C, strain CIN8, active compounds read low 0.995 | S. cerevisiae deletion strains, locus YER110C, active compounds read low 0.986 | S. cerevisiae deletion strains, locus YER155C, strain BEM2, active compounds read low 0.986 | S. cerevisiae deletion strains, locus YER167W, strain BCK2, active compounds read low 0.992 | S. cerevisiae deletion strains, locus YGL078C, strain dbp3, active compounds read low 0.983 | S. cerevisiae deletion strains, locus YGL086W, strain mad1, active compounds read low 0.97 | S. cerevisiae deletion strains, locus YGL248W, strain PDE1, active compounds read low 1.01 | S. cerevisiae deletion strains, locus YGR135W, strain pre9, active compounds read low 1.03 | S. cerevisiae deletion strains, locus YGR252W, strain gcn5, active compounds read low 1.06 | [2] 0.991 | S. cerevisiae deletion strains, locus YHR079C, strain IRE1 (second series), active compounds read low 0.992 | S. cerevisiae deletion strains, locus YHR094C, strain hxt1, active compounds read low 0.986 | S. cerevisiae deletion strains, locus YHR129C, strain ARP1, active compounds read low 0.992 | S. cerevisiae deletion strains, locus YHR200W, strain rpn10, active compounds read low 1.02 | S. cerevisiae deletion strains, locus YIL066C, strain RNR3, active compounds read low 0.998 | S. cerevisiae deletion strains, locus YIL073C, strain SPO22, active compounds read low 1.03 | S. cerevisiae deletion strains, locus YIL125W, strain kgd1, active compounds read low 0.997 | S. cerevisiae deletion strains, locus YIR030C, strain dcg1, active compounds read low 0.991 | [3] 1.04 | S. cerevisiae deletion strains, locus YJL134W, strain LCB3, active compounds read low 0.992 | S. cerevisiae deletion strains, locus YJL168C, strain set2, active compounds read low 0.994 | S. cerevisiae deletion strains, locus YJL187C, strain SWE1 (second series), active compounds read low 1 | S. cerevisiae deletion strains, locus YJR043C, strain POL32, active compounds read low 1 | S. cerevisiae deletion strains, locus YJR075W, strain HOC1, active compounds read low 0.997 | S. cerevisiae deletion strains, locus YKL009W, strain mrt4, active compounds read low 1.1 | S. cerevisiae deletion strains, locus YKL068W, active compounds read low 0.994 | S. cerevisiae deletion strains, locus YKL085W, strain MDH1 (second series), active compounds read low 1 | S. cerevisiae deletion strains, locus YKL085W, strain MDH1, active compounds read low 1 | S. cerevisiae deletion strains, locus YKR001C, strain vps1, active compounds read low 0.987 | S. cerevisiae deletion strains, locus YLR039C, strain RIC1, active compounds read low 0.977 | S. cerevisiae deletion strains, locus YLR058C, strain SHM2, active compounds read low 1.01 | S. cerevisiae deletion strains, locus YLR102C, strain apc9, active compounds read low 0.997 | S. cerevisiae deletion strains, locus YLR262C, strain YPT6, active compounds read low 1 | S. cerevisiae deletion strains, locus YLR268W, strain sec22, active compounds read low 0.96 | S. cerevisiae deletion strains, locus YLR330W, strain CHS5, active compounds read low 0.994 | S. cerevisiae deletion strains, locus YLR342W, strain FKS1 (second series), active compounds read low 0.982 | S. cerevisiae deletion strains, locus YLR371W, strain rom2, active compounds read low 0.993 | S. cerevisiae deletion strains, locus YLR418C, strain cdc73, active compounds read low 1.01 | S. cerevisiae deletion strains, locus YML016C, strain PPZ1, active compounds read low 0.991 | S. cerevisiae deletion strains, locus YML032C, strain rad52, active compounds read low 1.04 | S. cerevisiae deletion strains, locus YML124C, strain tub3, active compounds read low 0.998 | S. cerevisiae deletion strains, locus YMR078C, strain ctf18, active compounds read low 0.989 | S. cerevisiae deletion strains, locus YMR223W, strain ubp8, active compounds read low 1.02 | S. cerevisiae deletion strains, locus YMR263W, strain SAP30, active compounds read low 1 | S. cerevisiae deletion strains, locus YMR307W, strain GAS1, active compounds read low 1.07 | S. cerevisiae deletion strains, locus YNL067W, strain RPL9B, active compounds read low 1.01 | S. cerevisiae deletion strains, locus YNL128W, strain TEP1, active compounds read low 0.981 | S. cerevisiae deletion strains, locus YNL153C, strain GIM3, active compounds read low 1.01 | S. cerevisiae deletion strains, locus YNL233W, strain BNI4, active compounds read low 1.01 | S. cerevisiae deletion strains, locus YNL250W, strain rad50, active compounds read low 0.991 | S. cerevisiae deletion strains, locus YNL271C, strain bni1, active compounds read low 0.989 | S. cerevisiae deletion strains, locus YNL298W, strain CLA4, active compounds read low 0.989 | S. cerevisiae deletion strains, locus YNL307C, strain MCK1, active compounds read low 0.983 | S. cerevisiae deletion strains, locus YNL322C, strain KRE1, active compounds read low 0.998 | S. cerevisiae deletion strains, locus YNR052C, strain pop2, active compounds read low 0.991 | S. cerevisiae deletion strains, locus YOL012C, strain htz1 0.641 | S. cerevisiae deletion strains, locus YOL147C, strain pex11, active compounds read low 0.986 | [4] 0.995 | S. cerevisiae deletion strains, locus YOR069W, strain VPS5, active compounds read low 0.988 | S. cerevisiae deletion strains, locus YOR136W, strain idh2, active compounds read low 0.973 | S. cerevisiae deletion strains, locus YOR144C, strain elg1, active compounds read low 0.993 | S. cerevisiae deletion strains, locus YOR184W, strain ser1, active compounds read low 1.01 | S. cerevisiae deletion strains, locus YOR316C, strain cot1, active compounds read low 0.993 | S. cerevisiae deletion strains, locus YPL055C, strain LGE1, active compounds read low 1 | S. cerevisiae deletion strains, locus YPR119W, strain clb2, active compounds read low 0.997 | S. cerevisiae deletion strains, locus YPR141C, strain kar3, active compounds read low 0.992 | S. cerevisiae deletion strains, locus YPR163C, strain tif3, active compounds read low 0.996 | S. cerevisiae deletion strains, locus YPR167C, strain met16, active compounds read low 0.981 | S. cerevisiae deletion strains, strain wtn01, active compounds read low 0.943 | S. cerevisiae strains, strain wild type, active compounds read low 1
